According to the supplement of paper PMC6555819:

The sequences below were run on RXRa homodimer (NR concentration 180 nM) (assay: PBM binding z-score (relative to random genomic background probes); higher = stronger binding; sequences stand for … in GC…GCGATTGACAGCGTAGAATGAAGG).
Outline: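 Binding z-scores take random background probes as their reference. They come from custom Agilent 4×180K protein-binding microarrays incubated 1 h with ligand-free nuclear receptor dimers, with antibodies against each partner (one per run) detecting binding. Scanned fluorescence was regression-normalized.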

| Sequence | PBM binding z-score |
| --- | --- |
| ACATGTAGGTTATCGGGTCATTCAGTTTGCGCAT | 3.6 |
| CCTACTGAGCCATCAGGTCATTGATATCAACGTT | 1.42 |
| GCTATTAGTTGAAAGGGCCACCGAATGATTCTCG | 0.34 |
| TCTATTTGTTGAAGGGCAACCGACGAGTCCGTTT | 0.578 |
| TGAATGAGGTCATAAGATCAGGGAACGTTGCAAA | 5.88 |
| ATCTCTTGGTAAAGATAGTTCAGTGAATGCAAAT | 0.246 |
| ATCTCTAGGTAGCAAGTTCAGTGAAAGAGAGGAC | 0.352 |
| ATCTCTAGGTAAAAGTCCAGTGAATCCCGAGGAT | -0.00664 |
| AGTCAAAGTTCATCTAGGAAACGTAAGATATGCT | 4.58 |
| CCGAGCAGGTTATGGGGCATTCAGGCAACGGTGA | 0.679 |
| CCGACTGGGGCATAAGGTTACCCTAAGCCAGCCC | 1.07 |
| CCTTACAGGTCACTCCAGGTTATAGCATCGGAGT | 4.35 |
| CGAAATAGGTCAAGGACAGTGAATCTCCGCACGC | 4.67 |
| AGAACGAGGCCACGCTGAGTTGATAGCAGAGTAG | 0.15 |
| CCTGCTAGGTCAATGGTAAGCTAAAGCAGCTCGC | 1.96 |
| AGAATAAGGTTATACGTAGATCAGGGAAGAAAGT | 1.89 |
| TCTATTAGTTGAAGGGCAACCGCCGAGTCCGTTT | 0.559 |
| ATATCTAGGTAACCAAGTTCAGTGAATGCCGAAC | 0.83 |
| CAGCCTAGGTCAGGTCCAGTATAGGAGGAACGTT | 1.14 |
| TCGAGTAGGTTACCAATGGGGCATTAAGCTTTCT | 0.336 |
| TCTTGTAGATCAACAGGAGGCTAAGAAAGATCGA | -0.111 |
| TTAGCAAGGTGAGCTGAGGTCGTTGATCCAACTC | 1.13 |
